TbPYK inhibitor – blocks Trypanosoma brucei pyruvate kinase. Q57TT1. TbPYK enzyme, Kinase-Glo Plus ATP luminescence, 45 min. Potency, µM (series often up to 76.8 µM), for inactives: at the highest dose activity, negative = inhibition, usual class: inhibitors. 0.12% of 410,000 active. AID 624173; also: potency is read from the fitted curve at half-maximal effect; nearly all actives have a fitted effect of over 50% in size
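In this concentration-response screen, enzyme-free wells defined baseline while DMSO plates tracked drift. Each reaction combined TbPYK, substrate, compound and 130 uM ADP for 45 min at room temperature. Kinase-Glo Plus luminescence gave the signal.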
FMDV inh – blocks foot and mouth disease virus; 1.2% of 410,000 active; Potency, µM (series often up to 57.9 µM), for the others: at the highest dose activity change, negative = inhibition, most hits filed as inhibitors; FMDV antiviral cell-based qHTS; calls by dose curve; tested in HEK293T cells; also: read-out not given here; potency is read from the fitted curve at half-maximal effect; nearly all actives have a fitted effect of over 45% in size
Sm TGR block – blocks Schistosoma mansoni thioredoxin glutathione reductase; Potency, µM (doses to about 114 µM), without a hit: top-dose activity change, negative = inhibition, most hits filed as inhibitors; AID 485364; purified TGR, DTNB reduction, TNB absorbance 405 nm; 3% of 360,000 active; also: potency is read from the fitted curve at half-maximal effect; nearly all actives have a fitted effect of over 60% in size
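Kinetic colorimetric format: TGR-catalysed, NADPH-driven DTNB reduction monitored via TNB absorbance. Enzyme dispensed at 20 nM; compound exposure 15 min at room temperature before reaction start.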
RE007 growth inh – less growth of the S. pombe RE007 Vpr strain; S. pombe RE007 Vpr strain, BacTiter-Glo ATP luminescence, 24 h; Potency, µM (doses to about 92.2 µM), inactives show top-dose activity change, negative = less growth, usual class: inhibitors; 0.21% of 360,000 active; AID 651644; active = well fitted falling curve with a large enough effect; inconclusive = small, poorly fitted or top-dose-only effect; inactive = no such curve, though single readings can be large or run the other way; also: potency is read from the fitted curve at half-maximal effect; nearly all actives have a fitted effect of over 50% in size
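Fission yeast strain RE007, carrying one chromosomally integrated HIV-1 vpr copy, was seeded at OD 0.01 in PMG+AL medium with 23 nL pinned compound. After 24 h at 30 °C and 99% humidity, viability was read by BacTiter-Glo luminescence.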
Giardia FBPA inh-1 – Giardia lamblia aldolase inhibition; A8B2U2; purified Giardia FBPA; Potency, µM (highest dose often 59.6 µM), for inactives: top-dose activity, negative = inhibition, most hits filed as inhibitors; 0.71% of 290,000 active; also: potency is read from the fitted curve at half-maximal effect; nearly all actives have a fitted effect of over 55% in size
Target sequence (A8B2U2 whole entry, looked up): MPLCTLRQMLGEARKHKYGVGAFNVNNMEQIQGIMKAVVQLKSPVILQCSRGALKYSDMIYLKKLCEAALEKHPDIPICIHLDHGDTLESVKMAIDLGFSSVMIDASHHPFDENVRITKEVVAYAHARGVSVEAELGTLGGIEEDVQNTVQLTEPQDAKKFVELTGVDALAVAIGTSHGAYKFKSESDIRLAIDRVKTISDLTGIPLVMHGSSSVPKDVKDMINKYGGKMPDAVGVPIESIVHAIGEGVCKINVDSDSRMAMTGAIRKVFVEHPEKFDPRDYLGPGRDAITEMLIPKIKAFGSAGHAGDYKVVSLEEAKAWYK
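Giardia FBPA (40 nM reagent) was preincubated 10 min at RT with compound (up to 57.5 uM final), then substrate plus GAPDH/TPI/NAD/arsenate coupling system with diaphorase/resazurin was added; resorufin fluorescence (525/598 nm) was read after 20 min.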
HCMV inh – inhibitors of human cytomegalovirus | AID 1259415 | activity change, negative = inhibition, % at 57.5 µM | HFF cells, HCMV-luciferase reporter, 72 h; stronger effect = lower value | 4.5% of 410,000 active; in the data active = activity change below about -60%; inconclusive = no clear call, values can overlap the other calls; inactive = above about -39%
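Two-dose cell screen: HFF monolayers treated with compounds and infected with luciferase-expressing HCMV at 1 PFU/cell, 72 h at 37C, then lysed for luciferase measurement.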
Giardia growth – inhibitors of Giardia lamblia growth; shares compounds with Giardia FBPA inh-1; Giardia lamblia trophozoite growth inhibition; Potency, µM (top dose mostly 57.5 µM), inactives show at the top dose activity change, negative = inhibition, actives largely listed as inhibitors; 5% of 1,500 active; AID 2785;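 also: potency is read from the fitted curve at half-maximal effect; trophozoites exposed to compound for 48 h at 37 °C; nearly all actives have a fitted effect of over 70% in size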
Mammal cell tox – mammalian cytotoxicity of Giardia aldolase inhibitor hits; 4% of 1,500 active; Potency, µM (titrated, usually from 57.5 µM), without a hit: top-dose viability change, negative = toxicity, actives largely listed as inhibitors; shares compounds with Giardia FBPA inh-1; mammalian cell viability counter-screen, qHTS;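 also: Chinese hamster ovary cells used as mammalian cytotoxicity surrogate; viability measured as cellular ATP by luminescence; potency is read from the fitted curve at half-maximal effect; compound exposure lasted 48 h before reading; nearly all actives have a fitted effect of over 60% in size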
Giardia FBPA inh-2 – confirmation of Giardia fructose-bisphosphate aldolase inhibitors; purified Giardia aldolase enzyme activity, qHTS; shares compounds with Giardia FBPA inh-1; Potency, µM (top dose mostly 57.5 µM), inactives show at the top dose activity change, negative = inhibition, actives largely listed as inhibitors; 5% of 1,500 active; also: potency is read from the fitted curve at half-maximal effect; nearly all actives have a fitted effect of over 45% in size
Rabbit FBPA inh – selectivity test for Giardia aldolase inhibitors: rabbit aldolase. 4% of 1,500 active. Rabbit muscle FBPA enzyme inhibition, selectivity counter-screen. Potency, µM (titrated, usually from 57.5 µM), for the others: at the highest dose activity, negative = inhibition, actives largely listed as inhibitors. AID 2794. shares compounds with Giardia FBPA inh-1; also: potency is read from the fitted curve at half-maximal effect; nearly all actives have a fitted effect of over 60% in size
Target sequence (P00883 whole entry, looked up): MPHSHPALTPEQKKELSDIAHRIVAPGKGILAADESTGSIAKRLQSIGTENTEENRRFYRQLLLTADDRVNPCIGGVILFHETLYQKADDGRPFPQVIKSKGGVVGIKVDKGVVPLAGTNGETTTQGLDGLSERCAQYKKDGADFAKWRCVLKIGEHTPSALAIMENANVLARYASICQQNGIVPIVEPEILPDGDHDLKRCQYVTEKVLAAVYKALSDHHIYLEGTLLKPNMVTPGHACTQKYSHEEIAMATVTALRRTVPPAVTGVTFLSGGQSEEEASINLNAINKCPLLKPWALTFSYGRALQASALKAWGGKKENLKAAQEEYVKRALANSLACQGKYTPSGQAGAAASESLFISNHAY
GAPDH coupling – counter-screen for Giardia aldolase inhibitors: GAPDH coupling enzyme; shares compounds with Giardia FBPA inh-1; GAPDH coupling enzyme counterscreen, biochemical, qHTS; Potency, µM (doses to about 57.5 µM), for inactives: top-dose activity change, negative = inhibition, hits mostly inhibitors; AID 2795; 6% of 1,500 active; also: potency is read from the fitted curve at half-maximal effect; nearly all actives have a fitted effect of over 55% in size
* marks the source's active call; other numbers are inactive results; ? = inconclusive; · = no result shown; [ ] = another dose, or the depositor's remark. Rows were chosen to be rich in hits. Some 7.7% of all compounds tested hit in one or more screens of this group. Unless noted, calls follow the shape of the dose curve; as a rule, active = well fitted curve in the direction sought with a large enough effect; inconclusive = small, poorly fitted or top-dose-only effect, or another doubt; inactive = no such curve, though single readings can be large; an effect the other way counts as inactive or inconclusive. % is scaled to controls: 0 for no effect and ±100 for the full control effect.

SMILES	TbPYK inhibitor	FMDV inh	Sm TGR block	RE007 growth inh	Giardia FBPA inh-1	HCMV inh	Giardia growth	Mammal cell tox	Giardia FBPA inh-2	Rabbit FBPA inh	GAPDH coupling
CN1C(=O)c2ccccc2Sc2ccc(NC(=O)COc3ccc(Cl)cc3)cc21	6.6%	?	6.7%	·	·	-24.4	·	·	·	·	·
N#CCCN(Cc1cccnc1)C(=S)NC(=O)c1ccc(S(=O)(=O)N2CCCC2)cc1	?	4.4%	-1.2%	3.7%	7.92µM*	?	10.4%	7.5%	-1.8%	5.0%	12.5%
Cn1c(-c2cccc([N+](=O)[O-])c2)cnc1NCc1cccc(F)c1	20.4%	-10.9%	4.1%	-4.8%	28.2µM*	-20.5	-8.5%[10.4 µM]	-21.1%	-4.6%	3.0%	4.9%
O=c1cnc2cncnc2n1Cc1ccccc1Cl	·	-29.8%	·	·	-3.3%	·	·	·	·	·	·
COCC(=O)N1CCC(Oc2ccc(C(=O)N3CCCCCCC3)cc2)CC1	0.3%	17.9%	-2.7%	29.8%	2.8%	6.8	·	·	·	·	·
COc1ccc2ccccc2c1/C=N/Nc1ccc(Cl)c(C(=O)O)c1	-15.0%	7.2%	?	-24.9%	?	45.9	·	·	·	·	·
CC(C)CC(NC(=O)OCc1ccccc1)C(=O)NCC(=O)NCC(=O)OCc1ccccc1 (stereo not given)	·	·	·	·	·	-31.9	·	·	·	·	·
CNc1nc2cnc(Nc3ccccn3)cc2n1-c1cc(OC)c(OC)c(OC)c1	·	·	·	·	·	-4.3	·	·	·	·	·
COc1ccccc1NC(=S)N(Cc1ccc(C)cc1)Cc1ccccn1	-5.2%	0.2%	5.3%	6.2%	17.7µM*	-7.7	59.7%	-6.6%	5.7%	11.3%	17.8%
O=C(NCc1cccnc1)Nc1ccc(F)cc1F	-3.0%	20.1%	1.7%	-5.8%	12.5%	44.8	·	·	·	·	·
Cn1nnc(NC(=S)NC(=O)Cc2ccccc2)n1	-2.4%	-5.5%	·	0.6%	1.58µM*	16.3	-13.1%[38.3 µM]	-5.4%	-7.0%	-4.7%	-1.5%
CCc1ccc(CNC(=O)c2cccc(-n3cnc4cccnc43)c2C)cc1	4.2%[15.4 µM]	-8.5%	34.0%	·	·	?	·	·	·	·	·
COC(=O)c1cn([C@@H]2C[C@@H](C(=O)Nc3cccc(SC)c3)N(C3CCCC3)C2)nn1	·	-13.3%	·	·	·	·	·	·	·	·	·
O=C(c1cc(C(F)(F)F)cc(C(F)(F)F)c1)N1CCC2(CCCN(c3ccncc3)C2)CC1	-4.3%	-14.1%	·	·	13.8%	·	·	·	·	·	·
CCCCCCc1ccc(C(=O)CCN(C)C)cc1	·	·	·	·	-0.6%	·	·	·	·	·	·
Cc1cccnc1NC(=S)NC(=O)c1cccs1	-13.1%	88.7%	65.7%	4.1%	19.9µM*	178.5	0.3%[10.4 µM]	31.6µM*	-1.2%	5.8%	14.7%
COc1cc2ccccc2cc1C(=O)Nc1cccc(-c2nc3cc(C)c(C)cc3o2)c1C	-3.2%	19.3%	5.0%	·	·	16.9	·	·	·	·	·
Cc1cccc(-n2c3c(cc(-c4nc(-c5ccc(Cl)cc5)cs4)c2=O)C(=O)CC(C)(C)C3)c1	-6.9%	-1.4%	2.0%	·	·	-7.1	·	·	·	·	·
COc1cccc(C(=O)NC(=S)Nc2nnn(C)n2)c1	-15.3%	31.6%	?	0.6%	1.58µM*	-23.0	-18.2%[38.3 µM]	-1.0%	-1.6%	5.2%	6.7%
O=C1NC(=O)/C(=C/c2ccc(-c3cc(C(=O)O)ccc3Cl)o2)S1	-15.9%	-16.3%	-25.5%	9.0%	31.6µM*	-10.9	63.8%	8.4%	1.6%	-2.3%	8.8%
O=c1c(-c2ccccc2)nc2cnc(N3CCNCC3)nc2n1-c1ccccc1	·	2.5%	·	·	1.5%	·	·	·	·	·	·
CCN1CCc2nc(N)sc2C1	?	-14.1%	-8.1%	-22.5%	11.2µM*	?	-18.8%	13.8%	?	?	28.2µM*
CCCCc1nc2c(c3c1C[C@H](C)OC3)CN(C(=O)C1CCCCC1)CC2	·	·	·	·	6.0%[12.9 µM]	·	·	·	·	·	·
COc1ccc(-c2cc(-c3ccco3)[nH]c(=O)c2C#N)cc1OC	3.3%	-7.7%	3.98µM*	6.3%	15.8µM*	13.6	19.0%	-13.7%	-15.1%	-10.7%	-4.4%
S=C(Nc1ccccn1)c1ccccn1	?	0.0%	-17.9%	-5.2%	3.15µM*	-81.9*	-9.4%[38.3 µM]	12.6µM*	?	-28.5%	?
CNC(=S)N/N=C/c1ccccc1OCC(=O)O	8.6%	1.0%	1.2%	-5.2%	19.9µM*	-17.0	?	-1.8%	-8.5%	-1.1%	-7.1%
Cn1cccc1C(=O)N1CCC2(CCN(Cc3ccncc3)CC2)CC1	0.0%	-17.2%	·	·	2.1%	·	·	·	·	·	·
O=C(NC(=S)Nc1ccc(Cl)cn1)c1cc([N+](=O)[O-])ccc1N1CCOCC1	1.4%	-2.6%	12.1%	23.4%	14.1µM*	-9.7	14.8%	18.1%	2.9%	-2.8%	11.4%

Source: PubChem (National Center for Advancing Translational Sciences (NCATS))
